PfHsp90 yeast 2 = inhibits growth of yeast expressing Plasmodium falciparum Hsp90. S. cerevisiae expressing PfHsp90, BacTiter-Glo ATP, 48 h; yeast lacking PDR1 and PDR3 efflux regulators. inhibition, % at 9.4 µM. 0.32% of 310,000 active. AID 504621;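 active = every replicate shows inhibition above about 80%, whatever the replicate mean, limit read from the data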
NALP3 yeast inh = NALP3 inhibition in yeast | Yeast reconstituted NLRP3/ASC/caspase-1, beta-gal luminescence, 24 h | inhibition, % at 10 µM | 0.39% of 330,000 active | AID 2825;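 active = inhibition of 50% or more; inactive = inhibition below 50%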
NALP1 yeast inh = blocks the NALP1 inflammasome reconstituted in yeast | inhibition, % at 10 µM | 0.61% of 280,000 active | AID 2071 | S. cerevisiae NALP1/ASC/caspase-1 growth, X-gal OD620, 72 h; in the data active = inhibition mostly above about 24%, no sharp cut-off; inactive = mostly below about 32%
tim10-1 inh = tim10-1 yeast growth inhibition; S. cerevisiae tim10-1 ts strain growth, BacTiter-Glo, 24 h; inhibition, % at 20 µM; 2.2% of 330,000 active;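 active = inhibition of at least 40%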;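 also: mutant grown at 25 °C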
tim23-1 inh = inhibits growth of tim23-1 mutant yeast; S. cerevisiae tim23-1 growth, BacTiter-Glo luminescence, 24 h; inhibition, % at 20 µM; 1.3% of 330,000 active; AID 463212;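 active = growth inhibition of the mutant yeast at or above 50%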;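 also: temperature-sensitive mutant grown at 25 °C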
TIM10 inh = inhibits growth of TIM10 yeast strain. AID 463195. inhibition, % at 10 µM. 1.4% of 330,000 active. S. cerevisiae TIM10 strain growth, BacTiter-Glo luminescence, 24 h;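 active = inhibition of 40% or more at the single tested concentration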;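 also: wild-type TIM10 isogenic control strain grown at permissive 25 °C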
NALP3 yeast conf = confirmation of NALP3 inhibitors in yeast | yeast expressing human NALP3, luminescence | inhibition, % at 10 µM | 81% of 1,300 active | shares compounds with NALP3 yeast inh; in the data active = inhibition above about 48%
Casp1-ASC yeast = active in yeast caspase-1-ASC counter-screen for NALP3 inhibitors | 66% of 1,000 active | AID 488784 | yeast expressing Caspase-1-ASC, luminescence counter screen | shares compounds with NALP3 yeast inh | inhibition, % at 10 µM
NALP3 retest = retest-confirmed inhibitor of NALP3 in yeast; yeast expressing human NALP3, luminescence read-out; AID 488794; 53% of 1,000 active; inhibition, % at 10 µM; shares compounds with NALP3 yeast inh
Hits are given with their value; – = inactive; · = no result shown. The list is not random: actives were taken first. Their share in the collection is about 4.1%. Rule as the data show it, unless noted: active = inhibition above about 50%; inactive = the rest.

SMILES	PfHsp90 yeast 2	NALP3 yeast inh	NALP1 yeast inh	tim10-1 inh	tim23-1 inh	TIM10 inh	NALP3 yeast conf	others
C[C@H]1CC[C@@]2(C)[C@@H](CC[C@@H]3[C@@H]2CC[C@]2(C)[C@@H](O)CC[C@@H]32)C1	–	–	·	–	–	–	·
C[C@]12CC[C@@H](O)C[C@@H]1CC[C@@H]1[C@@H]2CC[C@]2(C)[C@@H](O)CC[C@@H]12	–	53	–	–	–	–	66	Casp1-ASC yeast=57;NALP3 retest=–
C[C@]12CCC3C(CC[C@H]4C[C@@H](O)CC[C@]34C)C1C[C@@H](O)[C@]2(C)O (stereo not given in full)	–	50	·	–	–	–	57
NC(Cc1nc2ccccc2[nH]1)c1ccc(Cl)cc1 (stereo not given)	–	–	–	–	–	–	·
C[C@]12CCC3C(CC[C@H]4C[C@@H](O)CC[C@]34C)[C@H]1CC[C@H]2O (stereo not given in full)	–	51	·	–	–	–	57
COC(=O)C1C2CC[C@@H](CC1OC(=O)c1ccccc1)N2 (stereo not given in full)	·	–	·	–	–	–	·
CC12CCC(=O)C=C1CC(N1CC1)C1C2CCC2(C)C(O)CCC12 (stereo not given)	–	·	·	·	·	·	·
C[C@]12C[C@@H](O)[C@H](O)CC1=CCC1C2CC[C@@]2(C)C1CC[C@@H]2O (stereo not given in full)	–	58	·	–	–	–	55
COc1cccc(N(C(C)=O)C2=NCCCS2)c1	–	–	–	–	–	–	·
C[C@]12CC[C@H](O)CC1C(=O)CC1C2CC[C@@]2(C)C1CC[C@@H]2O (stereo not given in full)	–	–	·	–	–	–	–	Casp1-ASC yeast=50;NALP3 retest=–
C[C@]12CCC3C(CC[C@H]4C[C@@H](O)[C@H](O)C[C@]34C)C1CC[C@@H]2O (stereo not given in full)	–	55	·	–	–	–	60
C[C@]12CC[C@@H](O)C[C@H]1CC[C@@H]1[C@@H]2CC[C@]2(C)C(=O)CC[C@@H]12	–	66	·	–	–	–	72	Casp1-ASC yeast=70;NALP3 retest=60
O=C(NC1CC1)c1cn(Cc2ccccc2)nc1-c1ccccc1	·	–	·	–	–	–	·
CC(C)(C)C(=O)N1Cc2ccccc2-n2nncc2C1	–	·	·	·	·	·	·
CC1CN=C(NCCc2ccccc2)S1 (stereo not given)	–	–	–	–	–	–	·
C[C@]12CCC3C(CC[C@H]4C[C@@H](O)CC[C@]34C)C1CC[C@@]2(O)C(F)(F)F (stereo not given in full)	·	56	·	–	–	–	55
O=C1NC(=O)N(Cc2ccc(F)cc2)C(=O)/C1=C\c1ccc(N2CCCC2)cc1	–	–	–	–	–	–	·
C[C@]12CCC3C(CC[C@@H]4C[C@H](O)CC[C@]34C)C1CCC2=O (stereo not given in full)	–	73	·	–	–	–	72	Casp1-ASC yeast=72;NALP3 retest=52
CCOc1ccc(N2C(=O)NC(=O)/C(=C\c3cc(OC)c(OC)cc3[N+](=O)[O-])C2=O)cc1	–	–	–	–	–	–	·
CCC(=O)O[C@@H]1[C@@H](OC(C)=O)[C@@]2(O)C(C[C@H](O)C2(C)C)[C@](C)(O)[C@H]2CC[C@@H]3[C@@H](O)[C@]12C[C@@]3(C)O (stereo not given in full)	–	–	–	–	–	–	·
C[C@]12CCC3[C@@H](CC[C@H]4C[C@@H](O)CC[C@]34C)C1CCC2=O (stereo not given in full)	–	59	–	–	–	–	71

High-throughput results from PubChem BioAssay.
